This passage reports log2 fold change results from the supplement of paper PMC10849652.

Of roughly 7,900 targets only a part is listed; those with a hit were picked by preference. About 0.6% of all pairs of compound and target were hits. A number with no mark means an inactive call.

UniProt Q8WWV3, sequence (Q8WWV3 whole entry, looked up): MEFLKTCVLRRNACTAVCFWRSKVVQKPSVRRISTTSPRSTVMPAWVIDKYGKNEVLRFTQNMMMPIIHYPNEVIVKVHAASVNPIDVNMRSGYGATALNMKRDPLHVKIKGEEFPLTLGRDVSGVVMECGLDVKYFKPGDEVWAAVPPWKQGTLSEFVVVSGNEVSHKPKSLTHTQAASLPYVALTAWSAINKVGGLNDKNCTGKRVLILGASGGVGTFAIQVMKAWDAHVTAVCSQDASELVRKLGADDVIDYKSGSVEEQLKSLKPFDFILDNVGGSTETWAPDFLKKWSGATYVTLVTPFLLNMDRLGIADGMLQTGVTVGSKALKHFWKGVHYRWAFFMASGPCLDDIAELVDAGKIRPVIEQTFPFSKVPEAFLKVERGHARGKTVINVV
UniProt Q13796, sequence (Q13796 whole entry, looked up): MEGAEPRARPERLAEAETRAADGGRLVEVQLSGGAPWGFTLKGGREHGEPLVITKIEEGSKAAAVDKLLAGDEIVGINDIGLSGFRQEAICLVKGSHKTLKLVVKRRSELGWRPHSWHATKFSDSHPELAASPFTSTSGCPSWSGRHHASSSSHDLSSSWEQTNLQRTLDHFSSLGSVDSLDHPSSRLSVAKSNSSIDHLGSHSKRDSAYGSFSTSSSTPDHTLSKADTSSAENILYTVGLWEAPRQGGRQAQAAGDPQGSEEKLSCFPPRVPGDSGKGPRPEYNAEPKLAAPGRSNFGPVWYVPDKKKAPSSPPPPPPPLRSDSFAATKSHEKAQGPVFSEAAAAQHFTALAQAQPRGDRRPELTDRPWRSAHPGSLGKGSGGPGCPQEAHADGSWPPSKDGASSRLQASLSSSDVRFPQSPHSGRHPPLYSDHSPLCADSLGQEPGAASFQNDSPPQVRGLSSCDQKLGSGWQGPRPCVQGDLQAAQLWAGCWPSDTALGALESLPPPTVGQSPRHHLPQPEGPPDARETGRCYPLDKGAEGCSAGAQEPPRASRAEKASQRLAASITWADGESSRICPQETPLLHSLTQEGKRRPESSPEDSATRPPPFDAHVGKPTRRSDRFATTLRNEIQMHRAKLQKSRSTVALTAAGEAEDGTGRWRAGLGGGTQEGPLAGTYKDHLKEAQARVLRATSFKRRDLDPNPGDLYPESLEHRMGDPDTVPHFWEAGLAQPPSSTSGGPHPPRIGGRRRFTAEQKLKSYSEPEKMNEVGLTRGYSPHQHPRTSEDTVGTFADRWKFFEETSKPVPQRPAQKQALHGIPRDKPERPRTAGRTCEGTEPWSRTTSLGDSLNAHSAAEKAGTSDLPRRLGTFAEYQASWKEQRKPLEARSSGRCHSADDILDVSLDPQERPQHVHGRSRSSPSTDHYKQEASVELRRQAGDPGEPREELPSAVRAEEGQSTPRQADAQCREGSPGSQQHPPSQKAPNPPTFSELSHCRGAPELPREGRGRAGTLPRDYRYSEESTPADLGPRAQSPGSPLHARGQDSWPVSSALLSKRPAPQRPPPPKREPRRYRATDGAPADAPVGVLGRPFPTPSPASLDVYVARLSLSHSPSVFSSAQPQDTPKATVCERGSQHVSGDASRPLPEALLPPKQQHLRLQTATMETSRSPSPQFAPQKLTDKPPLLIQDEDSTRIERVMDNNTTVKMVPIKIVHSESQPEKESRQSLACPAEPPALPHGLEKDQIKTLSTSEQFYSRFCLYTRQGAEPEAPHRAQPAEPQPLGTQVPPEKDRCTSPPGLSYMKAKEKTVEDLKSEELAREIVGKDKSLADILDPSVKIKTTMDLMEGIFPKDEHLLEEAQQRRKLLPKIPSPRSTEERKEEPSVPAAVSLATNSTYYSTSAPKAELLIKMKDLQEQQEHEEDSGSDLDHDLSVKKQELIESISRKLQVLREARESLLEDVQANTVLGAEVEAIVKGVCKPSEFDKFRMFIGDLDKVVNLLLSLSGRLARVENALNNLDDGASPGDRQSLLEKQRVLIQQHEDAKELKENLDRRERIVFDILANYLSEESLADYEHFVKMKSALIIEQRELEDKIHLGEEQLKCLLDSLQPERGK
UniProt Q14498, sequence (Q14498 whole entry, looked up): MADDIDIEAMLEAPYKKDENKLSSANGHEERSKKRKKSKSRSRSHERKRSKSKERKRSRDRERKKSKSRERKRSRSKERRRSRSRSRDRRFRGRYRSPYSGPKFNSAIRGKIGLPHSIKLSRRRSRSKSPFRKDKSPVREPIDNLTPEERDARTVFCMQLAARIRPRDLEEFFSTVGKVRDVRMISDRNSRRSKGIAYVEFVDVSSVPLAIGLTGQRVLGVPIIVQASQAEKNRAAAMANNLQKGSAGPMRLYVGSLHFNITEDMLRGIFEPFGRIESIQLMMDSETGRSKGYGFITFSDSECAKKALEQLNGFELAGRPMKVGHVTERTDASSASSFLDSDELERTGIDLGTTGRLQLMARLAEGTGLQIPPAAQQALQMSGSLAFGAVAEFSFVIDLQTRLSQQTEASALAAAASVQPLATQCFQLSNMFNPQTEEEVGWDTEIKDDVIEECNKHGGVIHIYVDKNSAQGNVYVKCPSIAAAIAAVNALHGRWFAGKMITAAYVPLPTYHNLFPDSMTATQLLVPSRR
UniProt Q96T51, sequence (Q96T51 whole entry, looked up): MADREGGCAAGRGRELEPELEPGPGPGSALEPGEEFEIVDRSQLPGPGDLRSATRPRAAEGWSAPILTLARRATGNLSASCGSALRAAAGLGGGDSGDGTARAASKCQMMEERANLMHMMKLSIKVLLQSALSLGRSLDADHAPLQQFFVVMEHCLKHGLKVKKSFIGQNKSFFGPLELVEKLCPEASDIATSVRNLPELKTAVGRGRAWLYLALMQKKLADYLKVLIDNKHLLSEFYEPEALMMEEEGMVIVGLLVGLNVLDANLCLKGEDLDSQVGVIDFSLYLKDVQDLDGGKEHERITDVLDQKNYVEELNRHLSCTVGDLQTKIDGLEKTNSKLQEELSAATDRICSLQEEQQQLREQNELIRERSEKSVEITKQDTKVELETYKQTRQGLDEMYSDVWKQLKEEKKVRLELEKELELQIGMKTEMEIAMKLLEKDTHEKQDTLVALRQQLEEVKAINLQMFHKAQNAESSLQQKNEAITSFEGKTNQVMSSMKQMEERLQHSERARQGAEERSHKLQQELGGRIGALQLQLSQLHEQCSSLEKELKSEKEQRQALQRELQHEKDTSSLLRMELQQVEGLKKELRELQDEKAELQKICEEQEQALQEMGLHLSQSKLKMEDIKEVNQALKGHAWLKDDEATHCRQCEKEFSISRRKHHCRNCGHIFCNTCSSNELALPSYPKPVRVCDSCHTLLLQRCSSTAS
UniProt Q8IXJ6, sequence (Q8IXJ6 whole entry, looked up): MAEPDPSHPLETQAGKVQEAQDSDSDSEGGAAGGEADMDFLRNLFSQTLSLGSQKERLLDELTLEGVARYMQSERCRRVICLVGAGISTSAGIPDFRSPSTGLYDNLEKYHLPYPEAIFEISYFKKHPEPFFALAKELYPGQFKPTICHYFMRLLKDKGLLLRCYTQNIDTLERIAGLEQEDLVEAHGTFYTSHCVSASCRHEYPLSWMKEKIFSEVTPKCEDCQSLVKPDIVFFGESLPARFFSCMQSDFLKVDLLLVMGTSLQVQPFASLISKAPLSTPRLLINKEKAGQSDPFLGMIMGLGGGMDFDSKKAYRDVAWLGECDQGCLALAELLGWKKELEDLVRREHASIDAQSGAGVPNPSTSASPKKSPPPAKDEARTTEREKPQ
UniProt Q9H6H4, sequence (Q9H6H4 whole entry, looked up): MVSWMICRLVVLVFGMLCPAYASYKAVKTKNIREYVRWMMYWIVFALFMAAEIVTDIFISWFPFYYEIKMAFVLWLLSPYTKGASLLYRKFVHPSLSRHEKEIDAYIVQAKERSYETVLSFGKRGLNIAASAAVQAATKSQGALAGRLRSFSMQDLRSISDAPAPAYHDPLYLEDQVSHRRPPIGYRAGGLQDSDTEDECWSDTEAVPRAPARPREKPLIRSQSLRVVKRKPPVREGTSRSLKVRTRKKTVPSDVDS
UniProt Q9HB90, sequence (Q9HB90 whole entry, looked up): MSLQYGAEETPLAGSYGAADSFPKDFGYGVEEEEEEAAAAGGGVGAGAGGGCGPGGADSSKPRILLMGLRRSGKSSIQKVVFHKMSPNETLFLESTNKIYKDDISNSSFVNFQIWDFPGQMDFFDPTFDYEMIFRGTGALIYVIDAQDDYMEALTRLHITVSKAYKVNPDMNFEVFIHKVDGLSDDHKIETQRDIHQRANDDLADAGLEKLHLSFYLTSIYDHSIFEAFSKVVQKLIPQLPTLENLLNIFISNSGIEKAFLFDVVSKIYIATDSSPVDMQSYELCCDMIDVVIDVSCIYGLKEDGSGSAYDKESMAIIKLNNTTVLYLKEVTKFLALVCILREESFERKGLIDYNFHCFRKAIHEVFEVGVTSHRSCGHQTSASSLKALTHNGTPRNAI
UniProt Q8N0T1, sequence (Q8N0T1 whole entry, looked up): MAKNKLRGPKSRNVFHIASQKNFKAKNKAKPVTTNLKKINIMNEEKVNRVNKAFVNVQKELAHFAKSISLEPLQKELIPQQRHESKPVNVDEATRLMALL
UniProt Q8WXD2, sequence (Q8WXD2 whole entry, looked up): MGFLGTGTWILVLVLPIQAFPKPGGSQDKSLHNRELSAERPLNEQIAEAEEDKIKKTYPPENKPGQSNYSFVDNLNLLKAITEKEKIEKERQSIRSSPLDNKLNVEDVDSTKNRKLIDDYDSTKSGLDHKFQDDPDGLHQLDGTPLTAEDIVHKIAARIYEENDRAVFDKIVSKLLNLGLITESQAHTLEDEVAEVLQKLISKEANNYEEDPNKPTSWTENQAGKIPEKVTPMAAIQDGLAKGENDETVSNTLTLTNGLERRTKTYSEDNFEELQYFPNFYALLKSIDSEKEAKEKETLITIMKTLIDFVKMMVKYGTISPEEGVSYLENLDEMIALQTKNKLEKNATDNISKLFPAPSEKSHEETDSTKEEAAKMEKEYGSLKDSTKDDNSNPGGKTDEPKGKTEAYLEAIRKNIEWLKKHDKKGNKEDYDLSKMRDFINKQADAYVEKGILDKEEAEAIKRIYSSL
UniProt Q9BUV8, sequence (Q9BUV8 whole entry, looked up): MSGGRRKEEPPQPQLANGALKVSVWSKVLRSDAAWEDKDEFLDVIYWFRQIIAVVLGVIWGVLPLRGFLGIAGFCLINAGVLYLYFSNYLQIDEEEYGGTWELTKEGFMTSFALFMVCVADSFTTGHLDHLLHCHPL

Compound in one experiment: C1=CC=C(C=C1)[C@H](COC2=CC3=C(C=C2)NC(=O)N3)NC(=O)C4=CC=CN(C4=O)CC5=CC(=C(C=C5)F)F
Briefly: log2 fold change, soluble protein after heating vs DMSO (PISA); higher = thermal stabilisation; K562 cells, 10 uM, 30 min; active = over 0.2 and 3.5 SD of the protein, either way, in both replicates (recomputed). The method, boiled down: (§1)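 Aliquots of K562 cells (2×10^6 cells/mL) treated with 10 μM compound for 30 min were heated for 3 min over 48°C-58°C. After pooling and extraction in PBS with 0.5% NP-40 at 4°C, soluble protein from a 21,000xg, 90 min spin was quantified by TMTpro 16plex LC-MS/MS with channel sums equalised. Thermal stability is expressed against control samples, from duplicates, as a log2 fold change.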
Turning to RTN4IP1 (UniProt Q8WWV3), the log2 fold change is 0.

RRAGC (UniProt Q9HB90): the log2 fold change was 0.009.

Take RAB3IL1 (UniProt E9PK89): the log2 fold change is 0.05.

For SCAF11 (UniProt Q99590), the log2 fold change is -0.104.

As for RPS27A (UniProt P62979), the log2 fold change is 0.076.

As for RBM39 (UniProt Q14498), the log2 fold change is 0.015.

On to RBIS (UniProt Q8N0T1), for which the log2 fold change was 0.035.

Regarding RPS3 (UniProt P23396), the log2 fold change is 0.055.

As for SHROOM2 (UniProt Q13796), the log2 fold change is 0.105.

As for SIRT2 (UniProt Q8IXJ6), the log2 fold change is -0.075.

Turning to ROR2 (UniProt Q01974), the log2 fold change is -0.062.

With RUFY1 (UniProt Q96T51), the log2 fold change is -0.006.

REEP4 (UniProt Q9H6H4): the log2 fold change is -0.004.

On to RPS14 (UniProt P62263), for which the log2 fold change was 0.041.

For the target SETD3 (UniProt Q86TU7), the log2 fold change was -0.017.

As to SCG3 (UniProt Q8WXD2), the log2 fold change was 0.131.

Compound in the next experiment: CC1=C(SC2=C1C(=N[C@H](C3=NN=C(N32)C)CC(=O)N)C4=CC=C(C=C4)Cl)C
Described as above. The essentials:
as §1
Consider RRAGB (UniProt Q5VZM2), for which the log2 fold change is -0.028.

For RIOK2 (UniProt Q9BVS4), the log2 fold change was -0.038.

As to RCOR3 isoform 3 (UniProt Q9P2K3), the log2 fold change is 0.087.

For RAC1 (UniProt P63000), the log2 fold change was 0.017.

Regarding SEH1L isoform 1 (UniProt Q96EE3), the log2 fold change was 0.06.

For RAB3D (UniProt O95716), the log2 fold change is -0.105.

Consider RBM25 (UniProt P49756), for which the log2 fold change was 0.

For RHOXF2 (UniProt Q9BQY4), the log2 fold change is -0.031.

As to RPS13 (UniProt P62277), the log2 fold change is -0.234.

For SENP6 (UniProt Q9GZR1), the log2 fold change is 0.014.

In the case of RCN3 (UniProt Q96D15), the log2 fold change is 0.032.

SAFB2 (UniProt Q14151): the log2 fold change was -0.087.

With RMC1 (UniProt Q96DM3), the log2 fold change is 0.064.

Take RPS16 (UniProt P62249): the log2 fold change was -0.149.

RAPGEF4 (UniProt Q8WZA2): the log2 fold change was 0.152.

Turning to RNF187 (UniProt Q5TA31), the log2 fold change is 0.07.

For SCCPDH (UniProt Q8NBX0), the log2 fold change is 0.087.

Consider RBM8A (UniProt Q9Y5S9), for which the log2 fold change is -0.005.

With RAB5IF isoform 5 (UniProt Q9BUV8), the log2 fold change was 0.101.

As to RNPS1 (UniProt Q15287), the log2 fold change is 0.001.

With RPS6KA2 isoform 2 (UniProt Q15349), the log2 fold change was 0.045.

With RTN4IP1 (UniProt Q8WWV3), the log2 fold change is 0.07.

For the target RRAGC (UniProt Q9HB90), the log2 fold change is 0.104.

Regarding RAB3IL1 (UniProt E9PK89), the log2 fold change is 0.259.

Consider SCAF11 (UniProt Q99590), for which the log2 fold change is -0.098.

As to RPS27A (UniProt P62979), the log2 fold change is -0.111.

Turning to RBM39 (UniProt Q14498), the log2 fold change was -0.004.

With RBIS (UniProt Q8N0T1), the log2 fold change was -0.034.

RPS3 (UniProt P23396): the log2 fold change was -0.118.

In the case of SHROOM2 (UniProt Q13796), the log2 fold change was 0.102.

Take SIRT2 (UniProt Q8IXJ6): the log2 fold change is 0.107.

ROR2 (UniProt Q01974): the log2 fold change is 0.004.

Consider RUFY1 (UniProt Q96T51), for which the log2 fold change is -0.029.

Regarding REEP4 (UniProt Q9H6H4), the log2 fold change was -0.034.

On to RPS14 (UniProt P62263), for which the log2 fold change was -0.162.

As for SETD3 (UniProt Q86TU7), the log2 fold change was 0.018.

SCG3 (UniProt Q8WXD2): the log2 fold change was 0.034.
